Screens deposited in PubChem BioAssay by National Center for Advancing Translational Sciences (NCATS).
AMA1 RON2 block = inhibitors of Plasmodium falciparum AMA1-RON2 interaction; AlphaScreen AMA1-biotinylated RON2 peptide binding; Potency, µM (highest dose often 58.2 µM), for the others: at the highest dose activity change, negative = inhibition, usual class: inhibitors; 0.2% of 360,000 active;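 also: 0% = vehicle wells and -100% = peptide control; nearly all actives have a fitted effect of over 45% in size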
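AMA1 (3D7) with his tag at 25 nM final met compounds first, then biotinylated RON2 peptide at 25 nM; detection used donor plus acceptor beads, 10 µg/mL apiece, read by AlphaScreen after 30 min at room temperature.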
VACV mCherry inh = inhibitors of vaccinia virus infection (mCherry reporter signal) | Vaccinia virus mCherry reporter infection, fluorescence | Potency, µM (doses to about 36.5 µM), for the others: at the top dose activity change, negative = inhibition, usual class: inhibitors | 0.63% of 310,000 active | AID 720579; calls by dose curve; tested in A549 cells; also: nearly all actives have a fitted effect of over 35% in size
Pf growth 48h = inhibits P. falciparum growth in the first generation, 48 h. 5.9% of 310,000 active. P. falciparum luciferase growth in erythrocytes, 48 h. Potency, µM (titrated, usually from 28.7 µM), inactives show at the top dose activity change, negative = inhibition, most hits filed as inhibitors
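In quantitative HTS format, infected erythrocytes bearing luciferase-reporter parasites were treated for a single generation at 37 C. Luminescence after adding detection reagent served as the growth measure.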
Pf growth 96h = P. falciparum growth inhibition at 96 hour, primary screen for plastid delayed-death inhibitors; P. falciparum luciferase reporter growth, 96 h; Potency, µM (titrated, usually from 28.7 µM), without a hit: at the highest dose activity change, negative = inhibition, most hits filed as inhibitors; 6.9% of 320,000 active; AID 504834
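Two-generation exposure (96 h) targets delayed-death phenotype. Reporter parasites carrying integrated firefly luciferase, in red cells at 2% hematocrit and 0.05% parasitemia final, kept at 37 C, 5% CO2; luminescence loss indicates inhibition.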
VACV Venus inh = inhibitors of vaccinia virus (Venus reporter). AID 720580. 0.46% of 330,000 active. Potency, µM (series often up to 36.5 µM), inactives show top-dose activity change, negative = inhibition, usual class: inhibitors. Vaccinia virus Venus reporter expression, fluorescence; calls by dose curve; tested in A549 cells; also: nearly all actives have a fitted effect of over 30% in size
* hit, by the source's call; i = inactive; ? = inconclusive; · = not tested or not shown; [ ] = another dose, or the depositor's remark. Hits are enriched below; roughly 8.7% of the tested compounds scored in any of these assays. Unless noted, calls follow the shape of the dose curve; as a rule, active = well fitted curve in the direction sought with a large enough effect; inconclusive = small, poorly fitted or top-dose-only effect, or another doubt; inactive = no such curve, though single readings can be large; an effect the other way counts as inactive or inconclusive. Unless noted, % is scaled to controls: 0 for no effect and ±100 for the full control effect; potency is read from the fitted curve at half-maximal effect.

SMILES | AMA1 RON2 block | VACV mCherry inh | Pf growth 48h | Pf growth 96h | VACV Venus inh
COC(=O)[C@@]1(Cc2ccc(F)cc2)[C@H]2c3cc(C(=O)N(C)C)n(Cc4ccccc4)c3C[C@H]2CN1C(=O)c1ccccc1 | -1% | -25% | 2.9µM* | 3.3µM* | ?
Cc1c(NC(=O)c2cc([N+](=O)[O-])ccc2N2CCOCC2)cccc1-c1nc2ccccc2o1 | · | -25% | · | · | -29%
Cc1ccc2oc(C(=O)NCC3CCOCC3)c(C)c2c1 | -9% | · | 29% | 10µM* | ·
CCOC(=O)C1Nc2ccc(Br)cc2C2C=CCC12 (stereo not drawn) | -20% | i | ? | 13µM* | 4%
CCOc1ccccc1OCCn1nnc2ccccc21 | -7% | · | 0% | 10µM* | ·
CCOc1sc2nc(C)n(CC(=O)Nc3cccc(C)c3)c(=O)c2c1C | · | -2% | · | · | -1%
COc1ccc(-n2nc(C(=O)N3CCCC(C)C3)c3c4ccccc4n(C)c3c2=O)cc1Cl (stereo not drawn) | · | -25% | · | · | -27%
CCc1ccc(N2CCN(CCNC(=O)Nc3ccc(OC)cc3)CC2)cc1 | -15% | · | 2% | ? | ·
Cc1cc(Cl)ccc1Nc1nc(NCc2ccco2)nc2nccnc12 | · | -3% | · | · | -11%
CCCCOc1nc2ccccc2nc1C(C#N)C(=O)NC1CCCCC1 (stereo not drawn) | 16% | i | 12% | 1.5µM* | -17%
COc1ccc(C2CC(c3ccc(OC)cc3O)=NN2C(=O)c2ccccc2)cc1 (stereo not drawn) | -7% | -27% | -14%[0.00184 µM] | ? | -3%
CCc1ccccc1Nc1cc(C(=O)NCc2ccc(C)cc2)c2ccccc2n1 | · | -8% | · | · | -3%
COc1ccc2[nH]c(=O)c(CN(C3CCCCC3)C(c3nnnn3Cc3ccco3)C(C)C)cc2c1 (stereo not drawn) | 0% | -5% | 13µM* | 42% | 9%
O=C(OC1CCCCC1)c1ccc2c(c1)C1C=CCC1C(C(=O)O)N2 (stereo not drawn) | · | · | 20% | ? | ·
Cc1ccccc1CC1(CO)CCCN(C(=O)c2cc(Cl)ccc2F)C1 (stereo not drawn) | 5% | -12% | 2% | 20% | -10%
O=C(Nc1cccc(F)c1)c1cc(S(=O)(=O)N2CCOCC2)ccc1N1CCCC1 | 0% | · | ? | ? | ·
O=C(N/N=C/c1cccnc1)c1cc2c(ccc3ccccc32)o1 | 1% | -12%[1.46 µM] | -17% | ? | -30%
CCCCn1c(-c2cccnc2)nc2cc3[nH]c(=O)c(C(C)C)nc3cc21 | 26% | i | ? | 10µM* | -20%
CN(C)c1ccc(C(CNC(=O)COc2ccc(Cl)cc2)N2CCOCC2)cc1 (stereo not drawn) | · | -8% | · | · | -4%
COc1ccc(S(=O)(=O)NCc2ccccn2)cc1OC | 9% | -7% | 28% | 17% | -13%
Cc1cccc(S(=O)(=O)N2CCCc3ccccc32)c1 | 16% | · | -45% | 0% | ·
COc1cccc(C(=O)CN2CCN(S(=O)(=O)c3cccc([N+](=O)[O-])c3)CC2)c1 | 40% | ? | -2% | 0.41µM* | -14%
Cc1cc(OCC(=O)NCC(c2ccc(F)cc2)N2CCOCC2)ccc1Cl (stereo not drawn) | -3% | · | 9.3µM* | 9.3µM* | ·
CCCCn1c(CCC)nc([N+](=O)[O-])c1Sc1ccc(Cl)cn1 | -18% | · | 10µM* | 15µM* | ·
Cc1ccccc1Nc1nn2c(=O)c3ccccc3nc2s1 | 0% | · | 80% | 2.6µM* | ·
SMILES | AMA1 RON2 block | VACV mCherry inh | Pf growth 48h | Pf growth 96h | VACV Venus inh
COc1ccc(S(=O)(=O)N2CCCCC2)cc1NC(=O)CN(Cc1ccco1)Cc1ccco1 | -6% | · | 12µM* | ? | ·
COc1ccc(NC(=O)CN2CCN(C(=O)N3CCOCC3)CC2)cc1 | -12% | -12% | 12% | 2.3µM* | -12%
CN(/N=C/c1cc(Br)cc(Br)c1O)c1cccc(C(F)(F)F)n1 | 30% | ? | 4.1µM* | ? | ?
Cn1c(CSCc2ccc(F)cc2)n[nH]c1=S | 53% | · | -7% | 13µM* | ·
S=C(Nc1ccccc1)N1CCN(C/C=C/c2ccccc2)CC1 | -18% | ? | -11% | 5% | -14%
CNC(=S)N/N=C/c1c(C)c(C(=O)c2ccc(F)cc2)n2ccccc12 | 78% | ? | 8.3µM* | 3.3µM* | -11%
CCN1CCN(CCCNC(=O)Cn2nc(C)n3c(cc4cc(C)ccc43)c2=O)CC1 | · | -4% | · | · | -7%
